Data: PubChem BioAssay (NCI)
Compounds without any hit were thinned out: in the full panel of roughly 83,000, 20% have a hit.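 Compound tested at a single concentration for 48 hours in 96-well plates; a percent growth value below 10 was scored as active.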 Calls of active or inactive are those of the source.

Experiments:
Assay in all cases: NCI-60 one-dose screen, 48 h (100 = growth as untreated, 0 = no growth, -100 = all killed)
Details in all cases: 10 µM
SN12C renal = tested on: SN12C renal
UO-31 renal = tested on: UO-31 renal
TK-10 renal = tested on: TK-10 renal
ACHN renal = tested on: ACHN renal
CAKI-1 renal = tested on: CAKI-1 renal
A498 renal = tested on: A498 renal
MOLT-4 leukemia = tested on: MOLT-4 leukemia
SR leukemia = tested on: SR leukemia
RPMI-8226 leukemia = tested on: RPMI-8226 leukemia
OVCAR-8 ovarian = tested on: OVCAR-8 ovarian
OVCAR-5 ovarian = tested on: OVCAR-5 ovarian
OVCAR-4 ovarian = tested on: OVCAR-4 ovarian
SK-OV-3 ovarian = tested on: SK-OV-3 ovarian
IGROV1 ovarian = tested on: IGROV1 ovarian
OVCAR-3 ovarian = tested on: OVCAR-3 ovarian
HS 578T breast = tested on: HS 578T breast
NCI/ADR-RES ovarian = tested on: NCI/ADR-RES ovarian
CCRF-CEM leukemia = tested on: CCRF-CEM leukemia
EKVX NSCLC = tested on: EKVX NSCLC

Measured: growth

C[C@]12CC[C@@H]3c4ccc(OS(=O)(=O)O)cc4CC[C@H]3[C@@H]1CC[C@@H]2NS(=O)(=O)c1ccc(-c2ccccc2)cc1
inactive: SN12C renal 68.7% | UO-31 renal 40.8% | TK-10 renal 93.3% | ACHN renal 47.7% | CAKI-1 renal 66.2% | A498 renal 85.1% | MOLT-4 leukemia 31.4% | SR leukemia 38.6% | RPMI-8226 leukemia 32.4% | OVCAR-8 ovarian 67.6% | OVCAR-5 ovarian 113% | OVCAR-4 ovarian 66.9% | SK-OV-3 ovarian 91.6% | IGROV1 ovarian 70.4% | OVCAR-3 ovarian 52.6% | HS 578T breast 89.3% | NCI/ADR-RES ovarian 58.5%

CC(C)(C)c1ccc(S(=O)(=O)N[C@H]2CC[C@H]3[C@@H]4CCc5cc(O)ccc5[C@H]4CC[C@]23C)cc1
inactive: SN12C renal 28.4% | UO-31 renal 25.1% | TK-10 renal 67.5% | ACHN renal 35.2% | CAKI-1 renal 38.9% | A498 renal 33.6% | MOLT-4 leukemia 16.8% | RPMI-8226 leukemia 37.9% | OVCAR-8 ovarian 50% | OVCAR-5 ovarian 92.7% | OVCAR-4 ovarian 51.4% | SK-OV-3 ovarian 87% | IGROV1 ovarian 44.6% | OVCAR-3 ovarian 37.3% | HS 578T breast 63.1% | NCI/ADR-RES ovarian 46.4%

Nc1nc(Cn2c(-c3nonc3N)nc3ccccc32)nc(N2CCCCC2)n1
inactive: SN12C renal 98.2% | TK-10 renal 109% | ACHN renal 95.3% | A498 renal 88.6% | CCRF-CEM leukemia 85.7% | MOLT-4 leukemia 83.2% | SR leukemia 58.9% | RPMI-8226 leukemia 68% | OVCAR-8 ovarian 93.2% | OVCAR-5 ovarian 109% | OVCAR-4 ovarian 107% | SK-OV-3 ovarian 79.1% | OVCAR-3 ovarian 95.6% | HS 578T breast 97.2% | NCI/ADR-RES ovarian 83.3%

CC(=O)Nc1ccc(S(=O)(=O)N/N=C(\C)c2ccc(C)cc2C)cc1
inactive: SN12C renal 110% | TK-10 renal 108% | ACHN renal 95.3% | A498 renal 112% | CCRF-CEM leukemia 103% | MOLT-4 leukemia 97.7% | SR leukemia 113% | RPMI-8226 leukemia 104% | OVCAR-8 ovarian 98.5% | OVCAR-5 ovarian 98.4% | OVCAR-4 ovarian 102% | SK-OV-3 ovarian 98.5% | OVCAR-3 ovarian 111% | HS 578T breast 134% | NCI/ADR-RES ovarian 112%

CCCCC(CC)CN=C(N)NC(N)=NCCCCCCN=C(N)NC(N)=NCC(CC)CCCC (stereo unspecified)
inactive: NCI/ADR-RES ovarian 46.7%
active: EKVX NSCLC -80.9% | UO-31 renal 4.54% | TK-10 renal -15.3% | ACHN renal 4.41% | CAKI-1 renal -17.3% | A498 renal -31.3% | MOLT-4 leukemia -73.7% | SR leukemia -67.4% | RPMI-8226 leukemia -46.7% | OVCAR-8 ovarian -71.6% | OVCAR-5 ovarian -87.1% | OVCAR-4 ovarian -57.2% | SK-OV-3 ovarian -38% | IGROV1 ovarian -66.8% | OVCAR-3 ovarian -83.6% | HS 578T breast -52.6%

CC(C)(C)c1ccc(S(=O)(=O)N[C@H]2CC[C@H]3[C@@H]4CCc5cc(OS(=O)(=O)O)ccc5[C@H]4CC[C@]23C)cc1
inactive: SN12C renal 27.4% | UO-31 renal 17% | ACHN renal 33.4% | CAKI-1 renal 41.5% | A498 renal 28.1% | MOLT-4 leukemia 15.2% | SR leukemia 20.7% | RPMI-8226 leukemia 34.1% | OVCAR-8 ovarian 52.1% | OVCAR-5 ovarian 87.3% | OVCAR-4 ovarian 53.4% | SK-OV-3 ovarian 82.1% | IGROV1 ovarian 41.4% | OVCAR-3 ovarian 34.1% | HS 578T breast 66.5% | NCI/ADR-RES ovarian 47.3%

CCn1cc(C(=O)O)c(=O)c2cc(F)c(N3CCNCC3)cc21
inactive: EKVX NSCLC 102% | SN12C renal 106% | TK-10 renal 116% | ACHN renal 95.5% | CAKI-1 renal 96.5% | A498 renal 117% | CCRF-CEM leukemia 102% | MOLT-4 leukemia 93.5% | SR leukemia 100% | RPMI-8226 leukemia 104% | OVCAR-8 ovarian 97% | OVCAR-4 ovarian 111% | SK-OV-3 ovarian 113% | OVCAR-3 ovarian 114% | HS 578T breast 111% | NCI/ADR-RES ovarian 110%

C[C@@H](O)[C@H]1C(=O)N2C(C(=O)O)=C(SC3CN[C@H](C(=O)N(C)C)C3)[C@H](C)[C@H]12 (stereo partly specified)
active: CCRF-CEM leukemia -40.1%
inactive: EKVX NSCLC 104% | SN12C renal 99.5% | UO-31 renal 78.7% | TK-10 renal 106% | ACHN renal 96.9% | A498 renal 88.8% | MOLT-4 leukemia 116% | SR leukemia 123% | RPMI-8226 leukemia 96.5% | OVCAR-8 ovarian 107% | OVCAR-5 ovarian 100% | OVCAR-4 ovarian 114% | SK-OV-3 ovarian 115% | IGROV1 ovarian 101% | OVCAR-3 ovarian 116% | HS 578T breast 102% | NCI/ADR-RES ovarian 101%

O=C(CCc1nnc2sc(-c3cc(O)c(O)c(O)c3)nn12)c1nc2ccccc2[nH]1
inactive: EKVX NSCLC 96.7% | UO-31 renal 83.2% | TK-10 renal 117% | ACHN renal 106% | CAKI-1 renal 100% | A498 renal 75.2% | MOLT-4 leukemia 92.3% | SR leukemia 49.6% | RPMI-8226 leukemia 87% | OVCAR-8 ovarian 94.7% | OVCAR-5 ovarian 117% | SK-OV-3 ovarian 104% | IGROV1 ovarian 109% | OVCAR-3 ovarian 119% | HS 578T breast 88.2%

COc1ccc(/C=C2\CCCC3C2=Nc2ccccc2NC3c2ccc(OC)cc2)cc1 (stereo unspecified)
inactive: EKVX NSCLC 87.5% | SN12C renal 85.5% | UO-31 renal 74.1% | ACHN renal 113% | CAKI-1 renal 78.2% | A498 renal 77.3% | CCRF-CEM leukemia 80.4% | MOLT-4 leukemia 72% | SR leukemia 53.9% | RPMI-8226 leukemia 25.7% | OVCAR-8 ovarian 85.1% | OVCAR-5 ovarian 127% | OVCAR-4 ovarian 77.5% | SK-OV-3 ovarian 89.3% | IGROV1 ovarian 96.6% | OVCAR-3 ovarian 86.8% | HS 578T breast 87.6% | NCI/ADR-RES ovarian 86.2%

CC(C)(C)c1ccc(S(=O)(=O)N[C@H]2CC[C@H]3[C@@H]4CCc5cc(O)c([N+](=O)[O-])cc5[C@H]4CC[C@]23C)cc1
inactive: SN12C renal 71.8% | UO-31 renal 35.2% | TK-10 renal 90.6% | ACHN renal 30% | CAKI-1 renal 46.3% | A498 renal 75.8% | MOLT-4 leukemia 78.5% | SR leukemia 63.5% | RPMI-8226 leukemia 67.3% | OVCAR-8 ovarian 59.6% | OVCAR-5 ovarian 95.9% | OVCAR-4 ovarian 10.3% | SK-OV-3 ovarian 47.7% | IGROV1 ovarian 78.1% | OVCAR-3 ovarian 53.7% | HS 578T breast 61.6% | NCI/ADR-RES ovarian 69.1%

CN1CCN(C2=Nc3ccccc3Oc3ccc(Cl)cc32)CC1
inactive: EKVX NSCLC 107% | UO-31 renal 77.1% | TK-10 renal 89.7% | ACHN renal 93.6% | CAKI-1 renal 81.5% | A498 renal 81.3% | CCRF-CEM leukemia 99.6% | MOLT-4 leukemia 80.3% | SR leukemia 76.9% | RPMI-8226 leukemia 99.5% | OVCAR-8 ovarian 107% | OVCAR-5 ovarian 96.1% | OVCAR-4 ovarian 84.3% | SK-OV-3 ovarian 117% | IGROV1 ovarian 97.2% | OVCAR-3 ovarian 104% | HS 578T breast 104% | NCI/ADR-RES ovarian 98%

COc1ccc(-c2nn(-c3cccc(Cl)c3)cc2-c2c(C#N)c(N)n(N)c(=O)c2C#N)cc1
inactive: SN12C renal 68.9% | TK-10 renal 59.8% | ACHN renal 87.2% | CCRF-CEM leukemia 56.8% | OVCAR-8 ovarian 73.3% | OVCAR-5 ovarian 84.4% | OVCAR-4 ovarian 89.3% | SK-OV-3 ovarian 95% | OVCAR-3 ovarian 72.4% | HS 578T breast 58.2% | NCI/ADR-RES ovarian 90.4%

COc1cc(N)c2ncccc2c1SC
inactive: EKVX NSCLC 86% | SN12C renal 105% | ACHN renal 104% | A498 renal 71.8% | CCRF-CEM leukemia 98.5% | MOLT-4 leukemia 101% | SR leukemia 90.4% | RPMI-8226 leukemia 100% | OVCAR-8 ovarian 98.4% | OVCAR-5 ovarian 101% | OVCAR-4 ovarian 105% | SK-OV-3 ovarian 108% | OVCAR-3 ovarian 105% | NCI/ADR-RES ovarian 99.1%

C[C@]12CCC3c4ccc(O)cc4C[C@@H](CCCCCCCCCS(=O)CCCC(F)(F)C(F)(F)F)C3C1CC[C@@H]2O (stereo partly specified)
inactive: EKVX NSCLC 64.8% | UO-31 renal 62.7% | TK-10 renal 93% | ACHN renal 74.3% | CAKI-1 renal 59.2% | A498 renal 84.6% | CCRF-CEM leukemia 73.6% | MOLT-4 leukemia 39.6% | SR leukemia 44.6% | RPMI-8226 leukemia 62.5% | OVCAR-8 ovarian 77.7% | OVCAR-5 ovarian 84.5% | OVCAR-4 ovarian 66.2% | SK-OV-3 ovarian 103% | IGROV1 ovarian 92.3% | OVCAR-3 ovarian 88.4% | HS 578T breast 81.4% | NCI/ADR-RES ovarian 70.4%

CCCCCCCCCCCC[n+]1c(C)cc(N)c2ccccc21
active: SN12C renal 7.94% | TK-10 renal 7.85% | CCRF-CEM leukemia 9.62% | MOLT-4 leukemia -24.1% | RPMI-8226 leukemia -28.4% | OVCAR-8 ovarian 3.24% | SK-OV-3 ovarian -2.73%
inactive: EKVX NSCLC 14.5% | ACHN renal 12% | CAKI-1 renal 25.7% | OVCAR-5 ovarian 31.7% | OVCAR-4 ovarian 15.1% | OVCAR-3 ovarian 18% | NCI/ADR-RES ovarian 53.3%

O=C1CSC(=S)N1/N=C/c1ccc(Cl)s1
inactive: EKVX NSCLC 101% | SN12C renal 95.8% | UO-31 renal 79.3% | TK-10 renal 118% | ACHN renal 98.4% | A498 renal 103% | CCRF-CEM leukemia 98.6% | MOLT-4 leukemia 102% | SR leukemia 98.2% | RPMI-8226 leukemia 97.4% | OVCAR-8 ovarian 106% | OVCAR-5 ovarian 97.6% | OVCAR-4 ovarian 119% | SK-OV-3 ovarian 92.6% | IGROV1 ovarian 100% | OVCAR-3 ovarian 104% | HS 578T breast 112% | NCI/ADR-RES ovarian 97.5%

COc1cc2cc(Oc3ccc(NC(=O)c4cccc(C(F)(F)F)c4)cc3)c(C)nc2cc1OC
active: A498 renal 0.391%
inactive: EKVX NSCLC 18.6% | SN12C renal 36.9% | UO-31 renal 22.8% | ACHN renal 33.9% | CAKI-1 renal 13.3% | CCRF-CEM leukemia 25.9% | MOLT-4 leukemia 28.4% | SR leukemia 28% | RPMI-8226 leukemia 17.5% | OVCAR-8 ovarian 42.5% | OVCAR-5 ovarian 70.2% | OVCAR-4 ovarian 43.2% | SK-OV-3 ovarian 23.4% | IGROV1 ovarian 36.1% | OVCAR-3 ovarian 15% | HS 578T breast 41.2% | NCI/ADR-RES ovarian 26%
